Results reported in the supplement of paper PMC7724964.

T1: SND1 650-910 TUDOR+SNase (domain begin residue: 650, domain end residue: 910), Q7KZF4
T1 chain: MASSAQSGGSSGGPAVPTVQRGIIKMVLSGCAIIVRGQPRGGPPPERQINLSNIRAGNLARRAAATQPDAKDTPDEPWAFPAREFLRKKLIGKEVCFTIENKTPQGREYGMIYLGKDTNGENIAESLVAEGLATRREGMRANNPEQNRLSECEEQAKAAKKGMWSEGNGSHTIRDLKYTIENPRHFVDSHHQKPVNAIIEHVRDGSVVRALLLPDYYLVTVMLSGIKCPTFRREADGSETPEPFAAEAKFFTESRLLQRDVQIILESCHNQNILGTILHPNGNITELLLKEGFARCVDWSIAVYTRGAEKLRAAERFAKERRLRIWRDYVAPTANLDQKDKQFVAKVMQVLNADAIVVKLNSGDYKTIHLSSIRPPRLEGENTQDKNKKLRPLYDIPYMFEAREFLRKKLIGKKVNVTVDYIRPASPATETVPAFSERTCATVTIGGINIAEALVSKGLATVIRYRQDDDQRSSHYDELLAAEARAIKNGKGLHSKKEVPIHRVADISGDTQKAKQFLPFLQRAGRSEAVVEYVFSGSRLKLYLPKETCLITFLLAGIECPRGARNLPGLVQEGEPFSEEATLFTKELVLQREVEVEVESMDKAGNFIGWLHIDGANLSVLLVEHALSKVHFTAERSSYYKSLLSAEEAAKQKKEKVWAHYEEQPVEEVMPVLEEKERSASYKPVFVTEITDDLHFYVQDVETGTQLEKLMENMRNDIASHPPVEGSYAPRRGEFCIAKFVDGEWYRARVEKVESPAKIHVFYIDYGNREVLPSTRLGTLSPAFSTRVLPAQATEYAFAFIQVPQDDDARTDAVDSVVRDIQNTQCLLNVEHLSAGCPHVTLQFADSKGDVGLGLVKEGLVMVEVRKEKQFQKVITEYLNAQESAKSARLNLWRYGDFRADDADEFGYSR

T2: NR1D2 386-579 Hormone_recep (domain begin residue: 386, domain end residue: 579), Q14995
T2 chain: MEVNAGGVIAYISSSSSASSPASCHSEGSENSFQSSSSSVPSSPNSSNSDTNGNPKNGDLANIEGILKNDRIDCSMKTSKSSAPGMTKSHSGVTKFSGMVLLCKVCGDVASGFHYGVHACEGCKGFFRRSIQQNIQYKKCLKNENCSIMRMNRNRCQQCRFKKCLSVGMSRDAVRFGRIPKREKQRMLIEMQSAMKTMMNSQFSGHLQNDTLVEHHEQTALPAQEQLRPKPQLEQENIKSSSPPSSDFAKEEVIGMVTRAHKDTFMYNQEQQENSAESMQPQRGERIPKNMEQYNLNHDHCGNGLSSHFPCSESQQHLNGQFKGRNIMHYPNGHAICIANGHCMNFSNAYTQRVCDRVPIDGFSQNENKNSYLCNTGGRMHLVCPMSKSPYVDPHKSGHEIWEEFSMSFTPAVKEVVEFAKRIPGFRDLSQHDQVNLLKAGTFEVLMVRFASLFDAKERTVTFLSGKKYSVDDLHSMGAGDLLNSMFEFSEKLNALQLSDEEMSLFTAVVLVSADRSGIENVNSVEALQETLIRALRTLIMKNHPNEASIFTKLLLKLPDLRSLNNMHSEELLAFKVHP

T3: MDM4 26-106 SWIB (domain begin residue: 26, domain end residue: 106), O15151
T3 chain: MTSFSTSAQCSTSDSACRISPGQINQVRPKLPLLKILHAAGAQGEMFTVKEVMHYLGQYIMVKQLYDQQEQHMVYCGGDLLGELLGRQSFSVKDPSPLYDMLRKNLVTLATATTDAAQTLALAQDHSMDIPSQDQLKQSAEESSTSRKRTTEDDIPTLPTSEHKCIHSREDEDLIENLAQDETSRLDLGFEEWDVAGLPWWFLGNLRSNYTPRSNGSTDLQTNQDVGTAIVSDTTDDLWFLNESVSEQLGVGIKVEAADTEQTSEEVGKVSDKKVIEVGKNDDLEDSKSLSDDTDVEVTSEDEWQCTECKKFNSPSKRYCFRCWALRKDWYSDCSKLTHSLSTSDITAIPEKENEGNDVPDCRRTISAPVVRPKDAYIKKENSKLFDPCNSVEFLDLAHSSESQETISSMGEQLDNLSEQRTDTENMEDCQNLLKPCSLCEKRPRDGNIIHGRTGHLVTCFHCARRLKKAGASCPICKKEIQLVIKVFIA

T4: NR1H3 204-447 Hormone_recep (domain begin residue: 204, domain end residue: 447), Q13133
T4 chain: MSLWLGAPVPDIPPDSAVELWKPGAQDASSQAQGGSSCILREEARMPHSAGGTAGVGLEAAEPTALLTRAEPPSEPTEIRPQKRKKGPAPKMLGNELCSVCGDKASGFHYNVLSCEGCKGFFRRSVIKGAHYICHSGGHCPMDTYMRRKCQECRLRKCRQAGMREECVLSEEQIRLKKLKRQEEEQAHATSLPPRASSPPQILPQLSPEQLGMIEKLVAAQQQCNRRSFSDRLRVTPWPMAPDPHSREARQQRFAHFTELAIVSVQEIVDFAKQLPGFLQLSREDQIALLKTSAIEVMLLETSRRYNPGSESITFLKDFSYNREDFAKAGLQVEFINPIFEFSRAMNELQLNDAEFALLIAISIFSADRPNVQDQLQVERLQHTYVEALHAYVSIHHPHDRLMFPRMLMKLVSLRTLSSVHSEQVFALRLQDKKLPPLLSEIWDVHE

T5: NFKBIA 70-282 EF-hand_6 (domain begin residue: 70, domain end residue: 282), P25963
T5 chain: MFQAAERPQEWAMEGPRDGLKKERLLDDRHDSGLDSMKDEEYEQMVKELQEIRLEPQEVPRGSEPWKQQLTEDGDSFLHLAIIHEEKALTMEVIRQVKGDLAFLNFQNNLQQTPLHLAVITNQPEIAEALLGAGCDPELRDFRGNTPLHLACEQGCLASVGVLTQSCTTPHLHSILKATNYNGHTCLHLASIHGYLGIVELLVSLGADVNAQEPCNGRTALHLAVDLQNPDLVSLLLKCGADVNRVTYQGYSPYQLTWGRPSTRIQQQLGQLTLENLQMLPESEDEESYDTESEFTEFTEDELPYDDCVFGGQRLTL

T6: MYL6 4-151 EF-hand_6 (domain begin residue: 4, domain end residue: 151), P60660
T6 chain: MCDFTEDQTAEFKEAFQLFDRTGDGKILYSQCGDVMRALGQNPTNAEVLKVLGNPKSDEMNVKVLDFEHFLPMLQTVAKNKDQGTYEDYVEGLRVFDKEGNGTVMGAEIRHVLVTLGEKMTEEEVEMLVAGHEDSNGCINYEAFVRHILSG

T7: NUP98 730-880 Nucleoporin2 (domain begin residue: 730, domain end residue: 880), P52948
T7 chain: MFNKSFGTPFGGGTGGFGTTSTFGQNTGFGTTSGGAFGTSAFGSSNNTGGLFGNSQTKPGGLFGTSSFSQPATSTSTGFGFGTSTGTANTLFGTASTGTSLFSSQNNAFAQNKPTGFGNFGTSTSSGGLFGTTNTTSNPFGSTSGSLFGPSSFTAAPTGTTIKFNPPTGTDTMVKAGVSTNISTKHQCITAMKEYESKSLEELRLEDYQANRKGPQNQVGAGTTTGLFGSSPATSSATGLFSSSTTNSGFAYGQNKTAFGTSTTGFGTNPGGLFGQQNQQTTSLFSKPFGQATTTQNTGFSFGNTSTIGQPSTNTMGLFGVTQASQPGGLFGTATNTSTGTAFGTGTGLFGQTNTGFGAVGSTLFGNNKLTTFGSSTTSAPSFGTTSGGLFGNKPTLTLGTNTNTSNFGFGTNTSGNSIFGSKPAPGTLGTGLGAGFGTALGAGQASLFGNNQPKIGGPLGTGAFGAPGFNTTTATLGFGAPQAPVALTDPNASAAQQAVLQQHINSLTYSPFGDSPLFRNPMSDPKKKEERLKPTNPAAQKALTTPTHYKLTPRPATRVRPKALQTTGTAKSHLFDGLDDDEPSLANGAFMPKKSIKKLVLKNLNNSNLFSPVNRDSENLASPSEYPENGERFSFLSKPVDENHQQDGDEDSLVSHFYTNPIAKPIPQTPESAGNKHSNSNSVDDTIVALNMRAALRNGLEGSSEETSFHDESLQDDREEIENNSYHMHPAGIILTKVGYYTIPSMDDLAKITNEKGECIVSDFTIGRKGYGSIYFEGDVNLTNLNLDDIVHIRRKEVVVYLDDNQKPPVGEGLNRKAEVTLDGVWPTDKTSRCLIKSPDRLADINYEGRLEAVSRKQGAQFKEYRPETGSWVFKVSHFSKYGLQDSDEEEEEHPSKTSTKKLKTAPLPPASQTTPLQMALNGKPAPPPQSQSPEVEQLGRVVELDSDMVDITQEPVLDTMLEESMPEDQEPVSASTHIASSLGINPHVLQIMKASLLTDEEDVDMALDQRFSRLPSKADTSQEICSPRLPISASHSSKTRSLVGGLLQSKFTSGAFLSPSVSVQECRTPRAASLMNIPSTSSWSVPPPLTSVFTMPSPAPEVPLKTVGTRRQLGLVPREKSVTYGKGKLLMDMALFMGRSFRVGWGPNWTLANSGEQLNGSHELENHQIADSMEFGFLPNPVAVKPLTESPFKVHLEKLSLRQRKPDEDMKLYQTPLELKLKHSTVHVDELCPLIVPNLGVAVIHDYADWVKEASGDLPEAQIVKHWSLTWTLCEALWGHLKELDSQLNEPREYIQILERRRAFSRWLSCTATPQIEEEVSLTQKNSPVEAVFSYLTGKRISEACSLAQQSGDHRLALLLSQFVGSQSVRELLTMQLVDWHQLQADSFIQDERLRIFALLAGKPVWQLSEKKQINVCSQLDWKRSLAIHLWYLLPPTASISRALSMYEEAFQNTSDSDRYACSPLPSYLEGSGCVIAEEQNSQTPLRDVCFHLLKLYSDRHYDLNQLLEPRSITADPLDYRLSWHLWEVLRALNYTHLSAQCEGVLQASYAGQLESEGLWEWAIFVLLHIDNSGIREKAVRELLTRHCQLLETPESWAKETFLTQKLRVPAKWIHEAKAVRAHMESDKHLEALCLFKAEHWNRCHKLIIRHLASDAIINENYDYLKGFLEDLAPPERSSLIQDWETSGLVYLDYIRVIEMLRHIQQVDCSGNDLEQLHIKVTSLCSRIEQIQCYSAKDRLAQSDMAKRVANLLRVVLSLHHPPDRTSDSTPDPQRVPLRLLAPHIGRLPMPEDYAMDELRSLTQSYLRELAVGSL


The binders below were run against MSH6 89-203 PWWP (domain begin residue: 89, domain end residue: 203), P52701 (assay: phage ELISA signal ratio (GST-PRM binding over GST background); higher = stronger binding of peptide-phage to the PRM).
How it was run: (§1)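 Human peptide recognition domains were expressed in 96-well plates as fusions to the C-terminus of glutathione S-transferase (GST) and selected against an M13 phage library displaying randomized hexadecapeptides, cysteine-free and glycine-flanked, on the gene-8 major coat protein. Five selection rounds were run, and approximately 48 individual clones from rounds 4 and 5 were tested by phage ELISA. Each value is the ELISA signal on the GST-domain fusion divided by the signal on GST alone. Positive clones were sequenced.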

Sequence of MSH6 89-203 PWWP (domain begin residue: 89, domain end residue: 203), P52701 (P52701 whole entry, the tested form may be a part): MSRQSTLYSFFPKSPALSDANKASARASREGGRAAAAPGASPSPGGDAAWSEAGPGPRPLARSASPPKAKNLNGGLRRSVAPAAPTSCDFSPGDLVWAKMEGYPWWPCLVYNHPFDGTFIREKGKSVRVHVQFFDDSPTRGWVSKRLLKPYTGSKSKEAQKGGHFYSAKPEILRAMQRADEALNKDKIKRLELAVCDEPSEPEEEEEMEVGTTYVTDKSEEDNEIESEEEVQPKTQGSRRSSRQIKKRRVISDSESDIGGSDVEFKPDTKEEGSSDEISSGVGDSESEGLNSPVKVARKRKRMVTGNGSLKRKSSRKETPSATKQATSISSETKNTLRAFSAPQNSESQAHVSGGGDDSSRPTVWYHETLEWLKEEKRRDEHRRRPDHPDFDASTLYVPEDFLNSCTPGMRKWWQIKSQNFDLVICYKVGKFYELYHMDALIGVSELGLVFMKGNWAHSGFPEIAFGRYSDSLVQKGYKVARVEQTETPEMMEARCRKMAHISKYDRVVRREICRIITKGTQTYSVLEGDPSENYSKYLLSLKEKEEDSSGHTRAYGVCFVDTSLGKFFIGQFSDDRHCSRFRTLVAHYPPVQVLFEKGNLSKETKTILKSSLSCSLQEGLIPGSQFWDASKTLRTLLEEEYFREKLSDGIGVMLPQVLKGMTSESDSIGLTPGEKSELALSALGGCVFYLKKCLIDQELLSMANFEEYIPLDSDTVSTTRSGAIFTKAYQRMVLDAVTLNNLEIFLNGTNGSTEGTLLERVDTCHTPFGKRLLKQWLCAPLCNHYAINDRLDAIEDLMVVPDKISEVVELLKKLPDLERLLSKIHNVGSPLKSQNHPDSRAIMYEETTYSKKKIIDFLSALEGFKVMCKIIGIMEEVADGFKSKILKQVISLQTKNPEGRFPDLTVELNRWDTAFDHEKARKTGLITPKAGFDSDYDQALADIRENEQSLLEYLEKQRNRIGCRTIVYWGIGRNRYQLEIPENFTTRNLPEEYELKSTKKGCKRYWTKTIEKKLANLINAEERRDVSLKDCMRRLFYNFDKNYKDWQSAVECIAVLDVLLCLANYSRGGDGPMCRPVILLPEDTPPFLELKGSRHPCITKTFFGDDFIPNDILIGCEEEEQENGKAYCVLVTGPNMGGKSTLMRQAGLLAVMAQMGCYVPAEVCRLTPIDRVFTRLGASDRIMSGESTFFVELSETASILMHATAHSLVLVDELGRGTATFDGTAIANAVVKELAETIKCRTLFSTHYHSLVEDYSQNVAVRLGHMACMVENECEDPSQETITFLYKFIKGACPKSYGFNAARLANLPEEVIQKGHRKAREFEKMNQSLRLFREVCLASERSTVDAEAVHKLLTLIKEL

Row | Binder | phage ELISA signal ratio
1 | MWWYDGEMEKMIMETL | 4.31
2 | TSYDPWVMEGMTQVVA | 6.43
3 | DYMAIWDHIPLKDAGF | 6.88

Molecular target: T1, SND1 650-910 TUDOR+SNase (domain begin …
Assay: as above
How it was run: as §1

Row | Binder | phage ELISA signal ratio
4 | MWWYDGEMEKMIMETL | 7.5

Molecular target: T2, NR1D2 386-579 Hormone_recep (domain …
Assay: as above
How it was run: as §1

Row | Binder | phage ELISA signal ratio
5 | ENLTALIMAFFSETIQ | 9.19
6 | PHGITDVWAQWFVEML | 5.27

The binders below were run against MAD2L1 2-205 HORMA (domain begin residue: 2, domain end residue: 205), Q13257 in the same assay as above.
How it was run: as §1

Sequence of MAD2L1 2-205 HORMA (domain begin residue: 2, domain end residue: 205), Q13257 (Q13257 whole entry): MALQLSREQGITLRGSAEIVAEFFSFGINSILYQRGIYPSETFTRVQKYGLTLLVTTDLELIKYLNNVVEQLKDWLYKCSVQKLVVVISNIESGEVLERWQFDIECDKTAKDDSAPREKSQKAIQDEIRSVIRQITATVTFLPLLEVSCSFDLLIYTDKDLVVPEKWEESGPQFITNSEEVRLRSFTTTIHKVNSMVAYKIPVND

Row | Binder | phage ELISA signal ratio
7 | SWLRFKAEPPQHIAQL | 9
8 | DREQSGWFILRAPVYQ | 18.9
9 | QHSAMSAVWHFGPMWY | 15
10 | YSIWMMEPPKVAPKAE | 15
11 | VWYRFEPAPMPKPHGQ | 20.4
12 | TWWHLAGPRSHLTTSY | 12.8
13 | PQTGHWIKFPKPWLEN | 15.5
14 | WYIIRGPMWHEPHVIE | 8.9
15 | GWFHIAPPPKQAEYTE | 12.8

Molecular target: T3, MDM4 26-106 SWIB (domain begin residue: …
Assay: as above
How it was run: as §1

Row | Binder | phage ELISA signal ratio
16 | MPLFMDLWQDMMPTNY | 17.9
17 | FVEMWNDMMFEDWDLV | 26.4
18 | IEFMDYWDSLDWMQKV | 14.7
19 | MVEQQVFWYLWMELMN | 19.4
20 | YDFSQYWDAIPEQFIV | 18.1
21 | AVFSQLWEAMPAVDWT | 14.9
22 | MPYAQMQFMDYWQELA | 21.3

Molecular target: T4, NR1H3 204-447 Hormone_recep (domain …
Assay: as above
How it was run: as §1

Row | Binder | phage ELISA signal ratio
23 | VDPDWWDWMMSQLDTN | 6.41
24 | VWPDIYPELQFLHMMY | 5.69
25 | QDEDVWWAWMMGLGME | 8.99

Molecular target: T5, NFKBIA 70-282 EF-hand_6 (domain begin …
Assay: as above
How it was run: as §1

Row | Binder | phage ELISA signal ratio
26 | QPLPPPPPPSSIPAPA | 5.2
27 | YFEMLEDDGVWTAPNW | 4.27
28 | YWEHSNELDYWVEFIA | 5.67

What follows are binders tested against SETD1A 2-220 RRM_1 (domain begin residue: 2, domain end residue: 220), O15047 in the same assay as above.
How it was run: as §1

Sequence of SETD1A 2-220 RRM_1 (domain begin residue: 2, domain end residue: 220), O15047 (O15047 whole entry): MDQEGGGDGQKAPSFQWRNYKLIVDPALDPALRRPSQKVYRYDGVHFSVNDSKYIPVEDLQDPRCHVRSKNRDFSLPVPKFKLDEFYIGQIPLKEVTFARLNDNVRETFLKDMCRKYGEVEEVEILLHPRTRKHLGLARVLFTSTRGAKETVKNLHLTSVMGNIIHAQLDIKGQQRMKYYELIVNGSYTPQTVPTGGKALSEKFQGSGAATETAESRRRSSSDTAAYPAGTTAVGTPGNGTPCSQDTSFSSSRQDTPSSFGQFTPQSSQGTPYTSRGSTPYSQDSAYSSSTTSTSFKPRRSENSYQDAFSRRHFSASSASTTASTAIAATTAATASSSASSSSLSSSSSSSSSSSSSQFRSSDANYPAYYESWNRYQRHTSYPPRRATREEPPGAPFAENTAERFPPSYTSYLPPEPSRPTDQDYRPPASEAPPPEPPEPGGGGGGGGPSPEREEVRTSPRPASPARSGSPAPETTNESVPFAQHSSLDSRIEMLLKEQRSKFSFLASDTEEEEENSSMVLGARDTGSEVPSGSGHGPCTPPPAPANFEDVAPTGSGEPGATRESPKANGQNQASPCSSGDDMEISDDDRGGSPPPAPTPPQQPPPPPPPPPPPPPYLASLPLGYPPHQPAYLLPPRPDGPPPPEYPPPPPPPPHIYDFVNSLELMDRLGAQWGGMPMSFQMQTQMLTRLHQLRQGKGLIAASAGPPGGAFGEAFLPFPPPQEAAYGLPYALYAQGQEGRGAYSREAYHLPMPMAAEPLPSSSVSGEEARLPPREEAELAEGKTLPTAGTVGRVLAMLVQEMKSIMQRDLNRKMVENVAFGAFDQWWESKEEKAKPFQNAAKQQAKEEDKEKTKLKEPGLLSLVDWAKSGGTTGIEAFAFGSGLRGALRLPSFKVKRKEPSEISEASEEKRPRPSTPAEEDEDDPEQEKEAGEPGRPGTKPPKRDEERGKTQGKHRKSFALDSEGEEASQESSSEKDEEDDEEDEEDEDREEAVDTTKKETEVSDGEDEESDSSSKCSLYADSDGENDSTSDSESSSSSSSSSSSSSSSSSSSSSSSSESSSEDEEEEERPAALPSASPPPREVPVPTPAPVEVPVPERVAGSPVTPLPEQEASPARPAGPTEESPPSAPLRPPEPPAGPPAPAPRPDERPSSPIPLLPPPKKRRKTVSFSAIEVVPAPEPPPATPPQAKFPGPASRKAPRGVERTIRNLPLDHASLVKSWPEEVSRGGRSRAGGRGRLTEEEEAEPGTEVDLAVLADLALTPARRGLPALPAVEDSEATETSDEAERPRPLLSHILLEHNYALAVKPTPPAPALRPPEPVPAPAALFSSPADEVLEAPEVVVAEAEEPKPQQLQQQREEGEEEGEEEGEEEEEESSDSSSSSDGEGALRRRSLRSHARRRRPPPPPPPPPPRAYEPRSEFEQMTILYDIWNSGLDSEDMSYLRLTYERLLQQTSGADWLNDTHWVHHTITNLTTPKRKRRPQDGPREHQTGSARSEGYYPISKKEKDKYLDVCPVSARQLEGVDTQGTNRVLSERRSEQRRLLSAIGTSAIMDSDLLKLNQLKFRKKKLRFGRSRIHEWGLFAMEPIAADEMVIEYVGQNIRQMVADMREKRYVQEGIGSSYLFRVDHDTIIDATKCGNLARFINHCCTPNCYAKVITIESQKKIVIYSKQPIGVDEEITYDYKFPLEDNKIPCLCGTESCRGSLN

Row | Binder | phage ELISA signal ratio
29 | TSYDPWVMEGMTQVVA | 7.68

Molecular target: T6, MYL6 4-151 EF-hand_6 (domain begin …
Assay: as above
How it was run: as §1

Row | Binder | phage ELISA signal ratio
30 | TMMPIWSEGQWWWGHI | 3.17

Molecular target: T7, NUP98 730-880 Nucleoporin2 (domain …
Assay: as above
How it was run: as §1

Row | Binder | phage ELISA signal ratio
31 | YWEHSNELDYWVEFIA | 16.9
